Shn3 inh set2 = reduction of Shn3 3'UTR firefly luciferase signal, primary screen, Schnurri-3 inhibitor project, cell-based, Clone20 osteoblasts, set 2 | Clone20 osteoblast Shn3 3'UTR firefly luciferase, 24 h | inhibition, % at 12.5 µM | 360,000 tested, 0.52% active;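 active = mean inhibition of at least 75% with every replicate also reaching 75%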;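 also: 0% = median of neutral control wells and 100% = pilot-screen positive control compound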
Mdm2-MdmX inh = inhibitors of human Mdm2-MdmX association, primary screen, cell-based, luminescence, split luciferase, SaOS-2, uHTS; SaOS-2 split-luciferase Mdm2/MdmX complementation; inhibition, % at 8 µM; 330,000 tested, 3% active; Protein Mdm4 (Homo sapiens) + E3 ubiquitin-protein ligase Mdm2 (Homo sapiens), …;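 active = inhibition of at least 50% at 8 µM in the primary screen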
Target sequence (O15151 whole entry, looked up): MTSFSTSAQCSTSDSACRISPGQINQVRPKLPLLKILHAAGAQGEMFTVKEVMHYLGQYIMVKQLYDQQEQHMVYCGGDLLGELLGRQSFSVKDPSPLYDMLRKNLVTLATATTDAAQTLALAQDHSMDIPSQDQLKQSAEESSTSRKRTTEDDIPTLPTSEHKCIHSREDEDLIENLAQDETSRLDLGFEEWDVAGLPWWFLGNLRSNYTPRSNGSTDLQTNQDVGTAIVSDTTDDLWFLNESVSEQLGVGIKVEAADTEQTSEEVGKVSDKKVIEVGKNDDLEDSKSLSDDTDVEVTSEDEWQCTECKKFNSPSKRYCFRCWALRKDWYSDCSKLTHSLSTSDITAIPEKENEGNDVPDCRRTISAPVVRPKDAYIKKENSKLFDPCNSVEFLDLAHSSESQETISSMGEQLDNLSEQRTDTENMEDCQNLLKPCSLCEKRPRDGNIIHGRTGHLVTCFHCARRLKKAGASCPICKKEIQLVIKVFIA
Target sequence (Q00987 whole entry, looked up): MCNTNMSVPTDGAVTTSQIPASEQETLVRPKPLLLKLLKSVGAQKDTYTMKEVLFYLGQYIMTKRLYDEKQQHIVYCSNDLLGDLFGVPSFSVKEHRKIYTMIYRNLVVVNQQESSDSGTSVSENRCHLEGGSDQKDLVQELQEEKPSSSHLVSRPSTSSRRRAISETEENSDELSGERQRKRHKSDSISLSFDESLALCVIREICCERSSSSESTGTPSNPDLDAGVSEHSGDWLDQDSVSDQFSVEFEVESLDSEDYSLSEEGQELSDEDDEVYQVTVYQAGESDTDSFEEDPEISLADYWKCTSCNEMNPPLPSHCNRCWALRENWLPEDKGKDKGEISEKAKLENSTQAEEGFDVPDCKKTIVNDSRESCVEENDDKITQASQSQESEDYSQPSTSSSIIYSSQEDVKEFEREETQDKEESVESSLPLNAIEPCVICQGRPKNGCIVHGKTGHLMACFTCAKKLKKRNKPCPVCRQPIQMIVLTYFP
Gli-Sufu antag = Gli-Sufu pathway antagonists, primary screen, luciferase luminescence, Sufu-KO-LIGHT cells, uHTS; Sufu-KO-LIGHT fibroblasts, Gli luciferase reporter luminescence; inhibition, % at 5 µM; 340,000 tested, 0.74% active;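 active = inhibition above about 55%, limit read from the data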;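 also: 0% = DMSO-treated cells and 100% = wells with medium but no cells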
697 NFkB inh = inhibitors of PMA/ionomycin-induced NF-kB reporter, 697 cells, primary screen, B-cell NF-kB inhibitor project, cell-based, luminescence, uHTS. 697 B-cell NF-kB luciferase reporter, 16 h. inhibition, % at 4 µM. 330,000 tested, 0.33% active. AID 435022, 2010; in the data active = inhibition above about 35%
Jurkat NFkB inh = inhibitors of induced NF-kB luciferase reporter, primary screen, TCR NF-kB activation inhibitor project, cell-based, luminescence, uHTS; Jurkat, PMA/ionomycin-induced NF-kB luciferase reporter; inhibition, % at 4 µM; 330,000 tested, 0.53% active; AID 435003, 2010; in the data active = inhibition above about 50%
Mdm2-MdmX conf = Mdm2-MdmX complex disruptors, retested hits, confirmation, luminescence, single concentration | 10,000 tested, 55% active | shares compounds with Mdm2-MdmX inh | Mdm2-MdmX binding, luminescent assay | AID 489028, 2010 | inhibition, % at 8 µM; in the data active = inhibition above about 40%
FLuc counter = full-length luciferase signal inhibition, confirmation, counter-screen for Mdm2/MdmX interaction inhibitor project, cell-based, single concentration, SaOS-2. shares compounds with Mdm2-MdmX inh. SaOS-2 full-length luciferase counterscreen, luminescence. inhibition, % at 8 µM. 6,200 tested, 77% active. AID 504607, 2011;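 active = mean inhibition at 8 µM reaching about 37%, which flags the compound as non-specific, limit read from the data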;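 also: p53-null SaOS-2 cells with luciferase driven by a doxycycline-inducible promoter; compound on cells about two nights before reading with doxycycline added after day one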
The depositor's hits bear a star; x = not tested or not shown. In the library only some 3.8% were active in any assay of this set; here they are far more common.

SMILES	Shn3 inh set2	Mdm2-MdmX inh	Gli-Sufu antag	697 NFkB inh	Jurkat NFkB inh	Mdm2-MdmX conf	FLuc counter
COc1ccc(/C=N\NC(=O)CNC(=O)C2COc3ccccc3O2)cc1[N+](=O)[O-] (stereo not given)	2	12	1	0	-3	x	x
O=[N+]([O-])c1ccc(S(=O)(=O)CC(CN2CCCCC2)N2CCCCC2)cc1 (stereo not given)	57	100*	8	-9	41	94*	51*
O=[N+]([O-])c1ccc(-c2c(O)c3ccccc3c3nc4ccccc4nc23)cc1	8	65*	12	-22	8	12	x
CCOC(=O)C(CC)c1cc2n(c(=O)c1C#N)CCC21OCCO1 (stereo not given)	-27	x	x	x	x	x	x
CC(C)=CCc1c(O)cc2oc3c(CC=C(C)C)c(O)c(O)c(CC=C(C)C)c3c(=O)c2c1O	85	100*	28	-43	-7	43*	47*
Cc1cc(C)nc(NC(=NCCc2c[nH]c3ccccc23)NC(=O)Nc2ccccc2)n1	49	64*	24	6	-11	34	63*
COC(=O)C1CCN(C2CN(Cc3ccc(C)cc3)S(=O)(=O)C2)CC1 (stereo not given)	-11	x	x	x	x	x	x
Cc1[nH]c2ccccc2c1/C=N/NC(=O)C1CC1(c1ccccc1)c1ccccc1 (stereo not given)	1	65*	1	-8	-3	48*	89*
CC1(C)C=Cc2c(ccc3c2OC[C@H](c2ccc(O)cc2O)C3)O1	-15	-47	-39	-52	-55	x	x
COc1ccc(CNC(=O)C[C@H]2C[C@H](C(=O)N(C(C)C)C(C)C)[C@@]3(C)c4[nH]c5ccc(Cl)cc5c4CCN3C2=O)cc1OC	13	21	-7	2	x	x	x
Cc1ccc(NC(=O)CCl)cc1S(=O)(=O)N1CCCCCC1	-57	97*	18	20	24	26	x
Cc1coc2c1C(=O)C(=O)c1c-2ccc2c(C)cccc12	-65	65*	-16	-12	0	14	x
COc1ccc(C(=O)Oc2cc3c4c(c2)C(C)=CC(C)(C)N4C(=O)C3=O)cc1OC	-2	67*	-19	21	21	24	x
CCCC[C@@H](CNC)NC[C@H](Cc1ccc(O)cc1)NCCc1ccc(OCC)cc1	17	98*	21	10	25	52*	74*
CC(=O)N1CCN(c2ccc(S(=O)(=O)N3CCOCC3)cc2[N+](=O)[O-])CC1	-14	-13	7	16	12	x	x
CN(Cc1ccc(Cl)cc1)C(=O)CCl	-9	36	-6	18	18	x	x
CCC(C)Sc1ccc([C@@H]2[C@H]3C(=O)N(CC)C(=O)[C@H]3[C@]3(C(=O)OC)CCCN23)cc1OC (stereo not given in full)	-5	1	-7	10	0	x	x
CCN1CCN(c2ncnc3c2c(-c2ccccc2)cn3-c2ccc(F)cc2)CC1	-14	36	x	-45	4	x	x
OC(c1ccc(F)c(F)c1)c1nc(-c2cccc(C(F)(F)F)c2)cs1 (stereo not given)	4	x	x	x	x	x	x
Fc1ccc(NC(=S)NNc2ncc(C(F)(F)F)cc2Cl)c(F)c1	28	77*	25	-32	5	49*	67*
Cc1ccc([N+](=O)[O-])cc1NC(=O)c1ccc2c(c1)OCO2	-17	-10	-7	-6	-12	x	x
C#CCOCCOCCOCCNc1nc(N2CCN(C(=O)CCCCCCCCCCNC(=O)[C@@H](CCSC)n3cc(CCO)nn3)CC2)nc(N2CCN(C(=O)CCCCCCCCCCNC(=O)[C@H]([C@@H](C)CC)n3cc(CCCCCN)nn3)CC2)n1	x	92*	20	-45	32	31	x
CC(=O)c1ccc(-c2ccc([C@H]3[C@@H]4C=CCC[C@@]4(C)C(=O)N3Cc3ccccc3)c(F)c2)cc1	36	54*	-22	14	4	16	x

Bioassay records deposited in PubChem BioAssay by several laboratories.
